Source: PubChem BioAssay AID2796 (The Scripps Research Institute Molecular Screening Center, 2010)
Out of some 320,000 compounds screened, about 8,000 (2.5%) were called active. The sample holds actives, similar compounds and a random draw of the others, so the mix is not that of the screen. No stated cut-off is given here; in the data, active means activation above about 47%; inactive means the rest.

molecular target: Aryl hydrocarbon receptor (Homo sapiens) (UniProt P35869); assay: AHR activators, primary screen, cell-based, luminescence, luciferase reporter, human (AID 2796); conditions: AHR-responsive luciferase reporter cells, at 5 µM, stronger effect = higher value;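 further: 0% = vehicle wells and 100% = reference agonist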
Sequence (P35869 whole entry, looked up): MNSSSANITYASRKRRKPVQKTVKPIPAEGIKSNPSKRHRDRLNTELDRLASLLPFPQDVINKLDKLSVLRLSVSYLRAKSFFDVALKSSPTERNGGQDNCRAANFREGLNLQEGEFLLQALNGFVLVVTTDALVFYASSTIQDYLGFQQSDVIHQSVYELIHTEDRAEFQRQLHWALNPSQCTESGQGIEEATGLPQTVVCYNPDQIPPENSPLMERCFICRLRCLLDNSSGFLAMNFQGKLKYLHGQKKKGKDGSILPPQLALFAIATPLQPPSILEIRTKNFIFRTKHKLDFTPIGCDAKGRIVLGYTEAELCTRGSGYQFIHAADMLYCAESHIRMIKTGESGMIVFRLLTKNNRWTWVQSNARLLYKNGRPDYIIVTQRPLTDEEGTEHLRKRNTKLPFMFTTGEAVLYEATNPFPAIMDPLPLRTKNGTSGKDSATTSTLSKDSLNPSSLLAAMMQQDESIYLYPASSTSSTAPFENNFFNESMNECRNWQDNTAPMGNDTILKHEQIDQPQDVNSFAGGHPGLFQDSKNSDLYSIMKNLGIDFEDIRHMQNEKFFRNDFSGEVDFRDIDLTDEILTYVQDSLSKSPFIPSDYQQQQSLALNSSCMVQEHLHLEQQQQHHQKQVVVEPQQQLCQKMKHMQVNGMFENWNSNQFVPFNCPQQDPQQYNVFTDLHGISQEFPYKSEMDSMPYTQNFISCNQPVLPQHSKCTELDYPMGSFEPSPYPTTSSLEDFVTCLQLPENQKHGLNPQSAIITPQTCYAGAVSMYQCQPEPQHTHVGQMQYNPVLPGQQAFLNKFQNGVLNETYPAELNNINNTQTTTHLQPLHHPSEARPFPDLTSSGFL

Row | Structure (SMILES) | activation
1 | Nc1c(C(=O)c2cccs2)sc2nsc(SCCN3CCCCC3)c12 | 25.2% (inactive)
2 | CSc1ccccc1NC(=O)c1cc(Cl)sc1Cl | 0.71% (inactive)
3 | O=C(Nc1cc(S(=O)(=O)Nc2ccc(Cl)cc2)ccc1O)c1ccc(F)cc1F | 111% (active)
4 | CC(C)Cc1nnc(NC(=O)CCC(=O)Nc2ccc3cn[nH]c3c2)s1 | 24.7% (inactive)
5 | O=C(CCNS(=O)(=O)c1ccccc1C(F)(F)F)NCc1ccc2c(c1)OCO2 | 4.67% (inactive)
6 | O=C(Nc1cccc(NC(=O)c2cccc(F)c2)c1)c1ccccc1 | 26.6% (inactive)
7 | Cc1nnc(NC(=O)/C=C/c2ccco2)s1 | 120% (active)
8 | CSc1ccc(/C=N/NC(=O)c2cccc(Cl)c2)cc1 | 13.9% (inactive)
9 | CCc1ccc(OCC(=O)OC(C)C(=O)NC2CC2)cc1 (stereo unspecified) | -4.56% (inactive)
10 | CN(C)S(=O)(=O)c1ccc(NC(=O)COC(=O)c2n[nH]c3ccccc23)cc1 | 6.56% (inactive)
11 | CN(CC(=O)Nc1ccc(Cl)cc1)C(=O)c1ccc(COc2ccccc2)cc1 | 0.65% (inactive)
12 | Oc1ccc(C2Nc3cccc4cccc(c34)N2)cc1 | 9.92% (inactive)
13 | Cc1cc(C)nc(SCc2nnc(SCC(=O)OC3CCCCC3)o2)n1 | 0.2% (inactive)
14 | CCc1noc(C)c1C(=O)Nc1nc2ccc(OC)cc2s1 | 1.93% (inactive)
15 | COc1cccc2sc(Nc3nc(C)c(C(C)=O)s3)nc12 | 67.4% (active)
16 | N#Cc1c(N2CCCCC2)nc(N)c2c(N)nc(SCC(=O)O)cc12 | 6.26% (inactive)
17 | CCSc1nsc(NC(=O)Nc2cccc(C(C)=O)c2)n1 | 76.5% (active)
18 | O=C(COC(=O)c1ccc([N+](=O)[O-])o1)NC12CC3CC(CC(C3)C1)C2 | 0.67% (inactive)
19 | Cn1nc(-c2ccccc2)c(-c2nc(-c3ccc(Cl)cc3)no2)c1Cl | -1.35% (inactive)
20 | O=C(O)CCN1C(=O)CC2(CCCCC2)C1=O | -1.21% (inactive)
21 | COc1ccc2cc(C(=O)O)n(CC(=O)c3ccccc3)c2c1 | 18.9% (inactive)
22 | Cc1cc(C)nc(N/N=C/c2c(C)oc3ccccc23)n1 | 11.9% (inactive)
23 | C=CCCC(=O)Nc1nc(C)c(-c2csc(Nc3ccc(Cl)cc3)n2)s1 | 56.6% (active)
24 | Cc1ccc(Nc2nnc(SCC(=O)c3cc4ccccc4o3)s2)cc1C | 52.8% (active)

Row | Structure (SMILES) | activation
25 | Cc1occc(=O)c1OCc1c(Cl)cccc1Cl | 2.86% (inactive)
26 | CCOc1ccc(C2c3[nH]c4ccccc4c3CCN2Cc2cn(CC)nc2C)cc1 (stereo unspecified) | 58.7% (active)
27 | CC(=O)Nc1ccc(NC(=O)CCCNC(=O)c2ccc(Cl)cc2)cc1 | 1.47% (inactive)
28 | COc1ccc2sc(-c3ccc(S(C)(=O)=O)cc3)c(-c3ccc(C(N)=O)cc3)c2c1 | 17.8% (inactive)
29 | Nc1cccc(-c2cc(-c3ccccc3)nc(-c3cccc(N)c3)n2)c1 | 27.6% (inactive)
30 | O=C(Cc1ccc([N+](=O)[O-])cc1)N/N=C/c1ccco1 | 1.25% (inactive)
31 | CCOc1cc(-c2cc(-c3ccc(NC(C)=O)cc3)nc(N)c2C#N)ccc1O | 8.37% (inactive)
32 | CCOc1ncccc1C(=O)NNC(=O)c1cccc(S(=O)(=O)Nc2ccccc2OC)c1 | -1.36% (inactive)
33 | O=C(Nc1cc(C(F)(F)F)ccc1Cl)c1cc(C2CC2)on1 | 20.4% (inactive)
34 | COc1ccc(/C=N/NC(=O)c2cc(-c3cccc(C)c3)nc3ccccc23)cc1O | 21.2% (inactive)
35 | COCCN(CCOC)S(=O)(=O)NC[C@H]1O[C@@H](n2cnc3c(N)ncnc32)[C@H](O)[C@@H]1O | 0.98% (inactive)
36 | CCOC(=O)c1cccc(NC(=O)C2CCN(c3ncnc4c3nc3n4CCCCC3)CC2)c1 | 2.44% (inactive)
37 | Oc1cccc2ccc(/C=C/c3ccc(Br)s3)nc12 | 52.2% (active)
38 | O=C(CSc1nn(-c2ccc(F)cc2)c(=S)s1)NC1CCS(=O)(=O)C1 (stereo unspecified) | 3.28% (inactive)
39 | CC1CN(c2nc(-c3ccccc3)nnc2-c2ccccc2)CC(C)O1 (stereo unspecified) | 10.3% (inactive)
40 | O=C(Nc1ccc(N2CCOCC2)nc1)c1c(F)cccc1F | -5.89% (inactive)
41 | O=[N+]([O-])c1ccc(Oc2ccc(F)cc2Br)c2ccncc12 | 15.1% (inactive)
42 | COCC(=O)Nc1c(C(=O)N2CCCC2)oc2ccccc12 | 74.5% (active)
43 | O=C(NCc1ccc2c(c1)OCO2)c1c(-c2ccsc2)sc2ccccc12 | 44.7% (inactive)
44 | CN(CC(=O)Nc1ccc(OC(F)F)cc1)S(=O)(=O)/C=C/c1ccccc1 | 3.23% (inactive)
45 | COc1ccccc1N1CCN(C(=O)C2Cc3ccccc3CN2C(=O)c2ccco2)CC1 (stereo unspecified) | 1.25% (inactive)
46 | Cc1cc(NC(=O)COC(=O)COc2ccc(Cl)cc2C)c([N+](=O)[O-])cc1C | 4.86% (inactive)
47 | CC1Cc2ccccc2N1C(=O)CSc1nnc(-c2ccc(S(=O)(=O)N3CCCC3)cc2)n1C (stereo unspecified) | 1.18% (inactive)
48 | O=C(c1cncc(Br)c1)N1CCN(c2ccc([N+](=O)[O-])cc2)CC1 | 52.5% (active)

Row | Structure (SMILES) | activation
49 | CC1Cc2ccccc2N1CC(=O)Nc1ccc2c(c1)OC(F)(F)O2 (stereo unspecified) | 61.4% (active)
50 | Clc1ccc(Nc2nc(-c3cccs3)cs2)nc1 | 96.2% (active)
51 | O=C(CCNS(=O)(=O)c1ccc(Br)cc1)NCC1CCCO1 (stereo unspecified) | 0.8% (inactive)
52 | Cc1ccc(/C([O-])=C(/C(=S)NCc2ccco2)[n+]2ccccc2)cc1[N+](=O)[O-] | 2.88% (inactive)
53 | C[N+](C)(CCCCCC[N+](C)(C)CCCN1C(=O)c2cccc3cccc(c23)C1=O)CCCN1C(=O)c2cccc3cccc(c23)C1=O | 4.39% (inactive)
54 | COc1cccc(-c2cc(C(=O)N/N=C/c3ccc(OC)c(COC(C)=O)c3)c3ccccc3n2)c1 | 54.1% (active)
55 | CCc1nc(Nc2ccc(NC(C)=O)cc2)c2oc3ccccc3c2n1 | 5.36% (inactive)
56 | COc1ccc(CCNC(=O)CCNS(=O)(=O)c2cc(Br)cnc2N)cc1OC | -0.76% (inactive)
57 | O=C(Nc1cccc(S(=O)(=O)N2CCCCC2)c1)c1ccc2c(c1)OCO2 | 56% (active)
58 | O=C(COC(=O)c1n[nH]c2ccccc12)Nc1ccccc1Br | 53.9% (active)
59 | CCn1c(CSc2ncccn2)nnc1SCC(=O)N1c2ccccc2CC1C (stereo unspecified) | -1.92% (inactive)
60 | CCNC(=O)NNC(=O)C1CC(c2cccs2)=NO1 (stereo unspecified) | 3.35% (inactive)
61 | CC(=O)Oc1cccc(C(=O)Nc2ccccc2NC(=O)c2cccc(OC(C)=O)c2)c1 | 2.51% (inactive)
62 | CCC(=O)Nc1sc(C(=O)Nc2ccccc2)c(C)c1C(=O)OC | -2.8% (inactive)
63 | CCCN1C(=O)C(NC(C)=O)c2cc(OC)ccc21 (stereo unspecified) | 0.18% (inactive)
64 | COc1ccc(NC(=O)CN(C)CC(=O)Nc2cccc(C(F)(F)F)c2)cc1 | 0.79% (inactive)
65 | Cc1noc(C)c1NC(=O)Nc1ccc2c(c1)C(=O)N([C@H](C)CO)C[C@H](C)[C@@H](CN(C)S(=O)(=O)c1cn(C)cn1)O2 | 0.71% (inactive)
66 | Fc1ccc(-c2ccc(NCCN3CCOCC3)nn2)cc1 | 2.58% (inactive)
67 | O=C(CCCCCn1c(=O)[nH]c2ccccc2c1=O)NCCc1c[nH]c2ccccc12 | 54.7% (active)
68 | Cc1cccc(Nc2nc(-c3ccccc3)cs2)n1 | 95.5% (active)
69 | CC(OC(=O)CCCc1c[nH]c2ccccc12)C(=O)Nc1ccc(S(N)(=O)=O)cc1 (stereo unspecified) | 0.81% (inactive)
70 | COc1ccc(CN2CCC(n3nccc3NC(=O)CCCc3ccccc3)CC2)cc1C | -8.72% (inactive)
71 | COc1ccc(S(=O)(=O)NC(C)C(=O)NCc2ccncc2)cc1Cl (stereo unspecified) | -0.4% (inactive)
72 | CCc1ccc2oc(-c3ccc(N)cc3)nc2c1 | 78.3% (active)

Row | Structure (SMILES) | activation
73 | COc1cc(SC#N)ccc1N=Cc1c(C)[nH]n(-c2ccc(C)cc2)c1=O | 71.7% (active)
74 | O=C(Nc1cccn(Cc2ccccc2Cl)c1=O)NC1CCCCC1 | -0.61% (inactive)
75 | COc1ccc(NC(=O)c2cc([N+](=O)[O-])ccc2NC(=O)CNC2CCCCC2C)c(OC)c1 (stereo unspecified) | 47.4% (active)
76 | COc1ccccc1N1CCN(C(=O)Cn2nnc(-c3cccs3)n2)CC1 | 4.18% (inactive)
77 | COc1ccc(C2=Nc3cc(C)ccc3OC2)cc1 | 30.2% (inactive)
78 | Brc1ccccc1C1N=C(c2ccccc2)NO1 (stereo unspecified) | 50.1% (active)
79 | Cc1ccccc1NS(=O)(=O)CCCCC(Cl)(Cl)Cl | -0.27% (inactive)
80 | CCCN(CC1CC1)C(=S)NC(=O)c1ccccc1Br | 0.93% (inactive)
81 | CCN(CCn1cccn1)Cc1cn[nH]c1-c1ccc(OC)cc1F | 1.96% (inactive)
82 | CCOC(=O)N1CCN(C(=O)CSc2nc(C)nc3c2c(=O)n(C)c(=O)n3C)CC1 | -2.19% (inactive)
83 | CC1(C)CC(CCC(=O)Nc2ccccc2Cl)C(=O)O1 (stereo unspecified) | -0.84% (inactive)
84 | Nc1ncc(CN2CCCC(C(=O)Nc3ccc(-c4ccco4)cc3)C2)cn1 (stereo unspecified) | 5.9% (inactive)
85 | O=C(NC(=S)Nc1ccccc1N1CCCCC1)c1ccc(F)cc1 | 19.9% (inactive)
86 | FC(F)(F)c1cccc(NC(=S)Nc2cccc(Cl)c2)c1 | 6.14% (inactive)
87 | CCOc1ccccc1NC(=O)c1cccnc1 | 93.9% (active)
88 | Cc1cccc2cc(CN(Cc3nnnn3Cc3ccccc3)C3CCCC3)c(=O)[nH]c12 | 12.9% (inactive)
89 | O=C(Cn1nc(CNc2ccc(Cl)cc2)[n+]2c1CCCCC2)c1ccc(Cl)cc1 | 28.6% (inactive)
90 | Cc1ccnc(N2CCCC(C(=O)NC3CC3)C2)n1 (stereo unspecified) | 1.42% (inactive)
91 | CC(=O)N1c2ccc(S(=O)(=O)N3CCCC(C(=O)Nc4ccc(C)cc4C)C3)cc2CC1C (stereo unspecified) | 0.6% (inactive)
92 | O=C(c1ccc(Cl)cc1)n1cnc2ccccc21 | -0.68% (inactive)
93 | CC(C)Cn1c(CCC(=O)O)ccc1-c1cccs1 | -1.84% (inactive)
94 | O=C(COc1ccc(-c2ccccc2)cc1)NN=C1CCCC1 | 52.1% (active)
95 | COc1ccccc1OCc1nc2ccccc2s1 | 45.1% (inactive)
96 | Fc1ccc(-c2nnc(CSc3nnc(-c4ccc5c(c4)OCO5)o3)o2)cc1 | 11.2% (inactive)
